Hit rate of the full screen: of about 1,500 compounds, about 460 (31%) were called active. Roughly 1% stayed inconclusive and do not appear here. A selection follows. Potency and affinity values are given separately. Unmarked numbers belong to inactive results.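 Rule for the calls: active = curve reaches 40% activation over neutral controls at an AC40 no higher than the top valid tested concentration; inconclusive = no clear call, values can overlap the other calls; inactive = signal moving opposite to the expected increase, and the rest.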

The experiment is described as follows: GLuc-reported insulin release enhancers, glucose-stimulated beta cells – cell-based, INS-1E, Gaussia luciferase, luminescence, cherry-pick, set 2, dose response (AID 977607).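 Note: 0% = median of the plate neutral control wells.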 Conditions: INS-1E GLuc insulin secretion reporter, 2-3 h, stronger effect = higher value; at 35 µM, 100% = signal doubled over neutral wells unless noted.
As for `Cc1ccc(NCc2cccc(B(O)O)c2)cc1`, the max activation is -34.5%. For the molecule `Cc1cccc(NCc2ccccc2)c1`, the max activation is -18.2% [at 0.0016 µM, 100% = signal doubled over neutral wells]. The figure for `COc1ccc(/C=N/Nc2nc(-c3ccc(Cl)cc3)cc(C(F)(F)F)n2)c(OC)c1` is 30.4%; for `S=C(NCc1ccccc1)Nc1ccc2cn[nH]c2c1` it is -24.4% [at 0.046 µM, 100% = signal doubled over neutral wells]; for `COc1ccccc1C(=O)N/N=C(\C)CC(=O)Nc1ccc2c(c1)OCCO2` it is 15.2% [at 0.005 µM, 100% = signal doubled over neutral wells]. Then `CC(Oc1ccccc1Cl)C(=O)Nc1ccc(S(=O)(=O)Nc2nccs2)cc1` (stereo not given), with -19.7% [at 0.135 µM, 100% = signal doubled over neutral wells]; and `CCOc1ncccc1C(=O)Nc1cccc(S(=O)(=O)NC2=NCCC2)c1`, with -12.4% [at 0.135 µM, 100% = signal doubled over neutral wells]; and `CCOc1ncccc1C(=O)NNC(=O)c1ccccc1-n1cccc1`, with -7.28% [at 3.8 µM, 100% = signal doubled over neutral wells]. The figure for `CCOc1ncccc1C(=O)NCc1ccc(C)cc1` is -15% [at 0.046 µM, 100% = signal doubled over neutral wells]. With `CNC(=O)c1cc(C(=O)c2ccccc2Br)c[nH]1`, the max activation is 25.1% [at 0.135 µM, 100% = signal doubled over neutral wells]. The figure for `COC(=O)CN(c1cccc(C)c1)S(=O)(=O)c1ccccc1` is 23.2% [at 0.42 µM, 100% = signal doubled over neutral wells]; for `CCN(CC(=O)Nc1ccccc1OC)C(=O)C1CCCC1` it is -15.2% [at 3.8 µM, 100% = signal doubled over neutral wells]; for `O=C(Nc1ccc(F)cc1)N1CCCCN2[C@@H](CO)[C@@H](c3ccc(C#Cc4ccccc4)cc3)[C@@H]2C1` it is 21.6% [at 0.0016 µM, 100% = signal doubled over neutral wells]. Then `O=C1CC(NS(=O)(=O)c2cccs2)CN1c1cccc(F)c1` (stereo not given), with -15.9% [at 11 µM, 100% = signal doubled over neutral wells]; and `C=CCNC(=O)COc1coc(CN2CCN(C(=O)c3ccco3)CC2)cc1=O`, with -8.4% [at 0.046 µM, 100% = signal doubled over neutral wells]. Regarding `CCn1ncc2c1C(=O)NC1c3ccccc3C(=O)N21` (stereo not given), the max activation was -17.7% [at 0.0016 µM, 100% = signal doubled over neutral wells]. With `c1ccc2nc3c(nc2c1)c1ccccc1n3CCN1CCOCC1`, the max activation was -14.9% [at 0.005 µM, 100% = signal doubled over neutral wells].

In the case of `CC(=O)Nc1nc(C)nc(-c2ccccc2OC(C)=O)n1`, the max activation was -19.4% [at 0.046 µM, 100% = signal doubled over neutral wells]. Then `O=c1c2ccccc2nc(-c2ccco2)n1/N=C/c1ccco1`, with -20.6% [at 0.0016 µM, 100% = signal doubled over neutral wells]; and `O=c1c2ccccc2nc(-c2ccco2)n1Cc1ccccc1`, with -18.2% [at 0.046 µM, 100% = signal doubled over neutral wells].

Regarding `CSc1ncccc1C(=O)NCCc1ccccc1F`, the max activation was 23.1% [at 3.8 µM, 100% = signal doubled over neutral wells].

Turning to `COCCOc1ccc(C(F)(F)F)cc1NC(=O)c1ccccc1F`, the max activation is -23.9% [at 3.8 µM, 100% = signal doubled over neutral wells].

Turning to `O=C(NCCCNc1ccnc2cc(Cl)ccc12)c1ccccc1F`, the max activation is -28.3%. Then `O=S(=O)(c1cccs1)N1CN(C2CCCCC2)c2nc3ccccc3nc21`, with -12.2%; and `Cc1ccc(OCC(=O)NNC(=O)CCC(=O)Nc2ccc(C)cc2C)cc1`, with -27.6% [at 3.8 µM, 100% = signal doubled over neutral wells]; and `Cc1ccc(S(=O)(=O)N(CC(=O)Nc2ccc(C)cc2C)C(=O)N2CCN(C)CC2)cc1`, with 42% [at 0.046 µM, 100% = signal doubled over neutral wells]. The figure for `CC(=O)N1CCN(C(=O)COC(=O)c2ccc(S(C)(=O)=O)cc2)CC1` is 25.9%.

`CCSc1nnc(NC(=O)c2csc(C)c2)s1`: the max activation was -21.3% [at 0.0016 µM, 100% = signal doubled over neutral wells]. Turning to `CCC(=O)Nc1nnc(Sc2ccc(N(C)C)cc2)s1`, the max activation was -22.3% [at 0.046 µM, 100% = signal doubled over neutral wells]. The figure for `CCC(CC)NC(=O)CN1CCN(S(=O)(=O)c2cccs2)CC1` is -15.7% [at 3.8 µM, 100% = signal doubled over neutral wells]; for `Cc1nnc2c(NCCC(C)C)nc3ccccc3n12` it is -15%; for `CC1(C)Cc2c(cnn2-c2ccccc2)C(NC(=O)CCN2CCCC2=O)C1` (stereo not given) it is -18.4%. The figure for `Cc1ccc(-n2ncc3c2CC(C)(C)CC3NC(=O)CCCN2CCCC2=O)cc1` (stereo not given) is -26.8% [at 0.046 µM, 100% = signal doubled over neutral wells]. Then `CCn1nc(NC(=O)c2ccco2)c2cc3ccccc3nc21`, with 61.7% [at 11 µM, 100% = signal doubled over neutral wells]; and `CCCn1nc(NC(=O)c2ccco2)c2cc3ccccc3nc21`, with -15.7% [at 0.0016 µM, 100% = signal doubled over neutral wells]; and `CCOc1ccc(CCNC(=O)CCNC(=O)c2ccco2)cc1OCC`, with 12.9% [at 3.8 µM, 100% = signal doubled over neutral wells]. Take `CC1(C)CC(=O)C(C=NC2CC(C)(C)NC(C)(C)C2)=C(O)C1`: the max activation was -17.1% [at 0.005 µM, 100% = signal doubled over neutral wells]. The figure for `CCSc1nnc(-c2cccnc2)n1-c1ccc(C)c(Cl)c1` is -13.6% [at 0.0016 µM, 100% = signal doubled over neutral wells]; for `CN(c1ccc(C(=O)N2CCN(Cc3ccccc3)CC2)cc1)S(=O)(=O)c1ccccc1` it is -44.5%; for `O=C(CN1C(=O)CCC1=O)Nc1cccc2c1C(=O)NC2=O` it is -14.9% [at 1.2 µM, 100% = signal doubled over neutral wells]. Then `CN(Cc1ccc(OCC(O)CN(C)Cc2ccccc2)cc1)Cc1nccn1C` (stereo not given), with -10.6% [at 0.0016 µM, 100% = signal doubled over neutral wells]. Then `N=c1n(CCN2CCCCC2)c2ccccc2n1CC(O)COc1ccccc1` (stereo not given), with -22.3% [at 1.2 µM, 100% = signal doubled over neutral wells]; and `O=C(NNC1CCN(Cc2ccccc2)CC1)c1ccccc1`, with -25% [at 3.8 µM, 100% = signal doubled over neutral wells]. As for `Cc1cccc2[nH]c3c(N4CC=C(c5ccc(F)cc5)CC4)ncnc3c12`, the max activation was 18.7% [at 1.2 µM, 100% = signal doubled over neutral wells]. Then `FC(F)(F)c1cc(-c2ccccc2)nc(-n2cc(Cl)cn2)n1`, with -21.3% [at 0.015 µM, 100% = signal doubled over neutral wells]; and `CCN(C[C@H]1N[C@@](CC)(C(=O)OC)[C@H]2C(=O)N(C)C(=O)[C@@H]12)S(=O)(=O)c1ccc(OC)cc1`, with -12.8% [at 0.42 µM, 100% = signal doubled over neutral wells]; and `COc1ccc(C(=O)C2CCCN(Cc3cccn3-c3nccs3)C2)cc1OC` (stereo not given), with -15.9% [at 0.005 µM, 100% = signal doubled over neutral wells].

On to `COc1ccc(F)cc1C(=O)C1CCCN(C(=O)c2ccc(C(C)=O)s2)C1` (stereo not given), for which the max activation is -19.8%. Then `CCOC(=O)c1[nH]cnc1C(=O)NC(C)C`, with -21.9% [at 0.135 µM, 100% = signal doubled over neutral wells]; and `CC(C)C[C@H](NC(=O)c1nc[nH]c1C(=O)NC1CCN(C(=O)OC(C)(C)C)CC1)C(=O)OC(C)(C)C`, with 60.6%; and `CN1C(=O)NC(c2ccc(O)cc2)C2=C1CN(c1ccccc1)C2=O` (stereo not given), with -22.4% [at 3.8 µM, 100% = signal doubled over neutral wells]. For the molecule `CC(C)c1c(C(=O)N/N=C/c2cccc3ccccc23)nnn1-c1nonc1N`, the max activation was -43.8%. The figure for `O=C(COc1ccccc1Cl)NNC(=O)c1ccc2nc[nH]c2c1` is 15.8% [at 1.2 µM, 100% = signal doubled over neutral wells]. `COC(=O)C[C@@H]1OC[C@H](C(C)C)N1S(=O)(=O)c1ccc(C)cc1`: the max activation is -15.5%. Consider `O=C(COC(=O)c1ncc(Cl)c(Cl)c1Cl)NC1CCS(=O)(=O)C1` (stereo not given), for which the max activation was -18.3%.
